IMPase Li cell – cell-permeable IMPase inhibitors with lithium potentiation | 0.35% of 210,000 active | Potency, µM (series often up to 59.4 µM), for the others: at the top dose activity, negative = IMPase inhibition, usual class: inhibitors | CHO-M1 cells, IP1 TR-FRET (IP-One), carbachol + lithium;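 also: IP1 builds up when IMPase is blocked and the TR-FRET signal falls; potency is read from the fitted curve at half-maximal effect; plate controls were basal vehicle for no effect and high inhibitor control for full effect; nearly all actives have a fitted effect of over 50% in size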
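CHO cells stably expressing M1 receptor (2000/well) were cultured 16–30 h, then exposed to compounds with a small lithium addition for 30 min at 37C. IP1 was measured by TR-FRET competition; AC50 from Hill fits.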
IMPase inh – IMPase inhibition in cells; AID 901; inhibition (IP1 accumulation), % at 46.1 µM; P97697; 120,000 tested, under 10 active; CHO-M1 cells, IP1 accumulation, HTRF TR-FRET ratio; active = well fitted curve in the direction sought with a large enough effect in the signal ratio, not every such curve was filed as active; inconclusive = small, poorly fitted or top-dose-only effect, or a change in a side signal; inactive = no such curve, though single readings can be large or run the other way; the % refers to the signal ratio;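 also: cells stimulated with carbachol in lithium chloride buffer; plate controls were DMSO basal wells for no effect and reference inhibitor wells for full effect; higher means more IMPase inhibition seen as more IP1 and lower FRET ratio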
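CHO-M1, 2000 cells/well, cultured 16–30 h; cpd up to 46 uM; carbachol (50 uM solution, stimulation buffer w/ 50 mM LiCl, pH 7.4), 30 min 37C; IP-One TR-FRET, 10 min RT; Ex 320/Em 665, 620; Hill-fit AC50.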
12-hLO inh – 12-hLO (ALOX12) enzyme inhibition; AID 1452; Potency, µM (highest dose often 57.1 µM), for inactives: top-dose activity change, negative = inhibition, actives largely listed as inhibitors; purified 12-hLO, xylenol orange hydroperoxide absorbance; 0.12% of 150,000 active; also: potency is read from the fitted curve at half-maximal effect; nearly all actives have a fitted effect of over 55% in size
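Xylenol orange chromogenic assay: hydroperoxide from 12hLO oxidises Fe(II), giving red-shifted Fe(III)-XO absorbance. Conditions: 150 nM enzyme, 40 uM arachidonic acid, 25 mM Hepes pH 7.0, 0.01% Triton X-100, 30 min, room temperature.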
ALDH1A1 inh – blocks purified human ALDH1A1 activity; P00352; Purified ALDH1A1, NADH fluorescence, propionaldehyde substrate; Potency, µM (titrated, usually from 75.3 µM), without a hit: at the highest dose activity, negative = inhibition, usual class: inhibitors; 7.3% of 220,000 active; AID 1030; active = well fitted inhibition curve with a large enough effect, not every such curve was filed as active; inconclusive = small, poorly fitted or top-dose-only effect, or another doubt; inactive = no such curve, though single readings can be large or run the other way;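 also: potency is read from the fitted curve at half-maximal effect; plate controls were no enzyme wells and a reference inhibitor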
NPSR antag – blocks cAMP signaling of the human neuropeptide S receptor; AID 1461; CHO-NPSR cells, cAMP TR-FRET, antagonist mode; 1% of 220,000 active; Potency, µM (doses to about 38.3 µM), for the others: at the top dose activity change, negative = inhibition, usual class: inhibitors; Q6W5P4; also: potency is read from the fitted curve at half-maximal effect; nearly all actives have a fitted effect of over 50% in size
Target sequence (Q6W5P4 whole entry, looked up): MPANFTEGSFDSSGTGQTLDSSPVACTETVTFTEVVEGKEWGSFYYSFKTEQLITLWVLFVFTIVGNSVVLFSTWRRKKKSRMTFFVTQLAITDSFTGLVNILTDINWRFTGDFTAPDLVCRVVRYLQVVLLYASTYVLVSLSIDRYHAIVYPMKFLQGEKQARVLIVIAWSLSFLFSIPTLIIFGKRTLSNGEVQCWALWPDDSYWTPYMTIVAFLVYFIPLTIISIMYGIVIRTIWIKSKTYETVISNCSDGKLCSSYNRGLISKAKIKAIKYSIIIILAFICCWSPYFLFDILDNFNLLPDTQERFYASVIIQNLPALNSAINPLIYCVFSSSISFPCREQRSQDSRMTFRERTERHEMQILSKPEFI
HPGD block – blocks human HPGD enzyme activity; purified HPGD, NADH fluorescence kinetic, PGE2 substrate; Potency, µM, without a hit: top-dose activity change, negative = inhibition, usual class: inhibitors; 4.3% of 150,000 active; AID 894; active = well fitted inhibition curve with a large enough effect, not every such curve was filed as active; inconclusive = small, poorly fitted or top-dose-only effect, or another doubt; inactive = no such curve, though single readings can be large or run the other way; also: potency is read from the fitted curve at half-maximal effect
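NADH formation kinetics: reaction with 30 uM PGE2 and 1 mM NAD+ (final), 20 nM enzyme, Tris-HCl pH 8 with Tween 20, after 15 min compound preincubation at room temperature. Fluorescence change, last versus first of five reads.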
Active calls of the source: *; ? = inconclusive; . = not tested or not shown; ! = not active in a repeat; [ ] = dose if it differs, or a comment. Sampled rows, rich in hits. Any-hit rate of the full collection: about 8.9%. Unless noted, calls follow the shape of the dose curve; as a rule, active = well fitted curve in the direction sought with a large enough effect; inconclusive = small, poorly fitted or top-dose-only effect, or another doubt; inactive = no such curve, though single readings can be large; an effect the other way counts as inactive or inconclusive. Unless noted, % is scaled to controls: 0 for no effect and ±100 for the full control effect.

SMILES	IMPase Li cell	IMPase inh	12-hLO inh	ALDH1A1 inh	NPSR antag	HPGD block
CC1=C(C(=O)OC2CCCC2)C(c2ccccc2C(F)(F)F)CC(=O)N1 (stereo not drawn)	.	10.5	.	.	.	.
Cc1ccc(C)c(NC(=O)c2cc3c([nH]c4ccccc43)c(C)n2)c1	11.2µM*	4.8	13.7%	-4.2%	6.9%[46.1 µM]	-16.5%
O=C1CN(C(=O)CNCc2ccc(Cl)cc2)c2ccccc2N1	.	.	.	12.6µM*	-0.8%	.
c1cncc(-c2csc(NCc3ccco3)n2)c1	16.3%[38.3 µM]	1.8	-6.2%	?	-7.8%[46.1 µM]	14.1µM*
COc1cc(NS(=O)(=O)c2ccc(Nc3nc(-c4ccccn4)cs3)cc2)nc(OC)n1	-2.3%	.	.	5.7%	16.6%	.
Cc1cccc(OCC(=O)Nc2ccccc2C(F)(F)F)c1	-1.0%	.	1.8%	-4.3%	-12.1%	17.8µM*
CC1CN(S(=O)(=O)c2cccc(C(=O)OCC(=O)c3cccs3)c2)CC(C)O1 (stereo not drawn)	23.5%[38.3 µM]	1.3	-1.1%	?	-7.4%[46.1 µM]	-13.0%
Cc1cccc(NC(=S)NCC(c2cccnc2)N2CCOCC2)c1 (stereo not drawn)	-3.1%	1.2	1.6%	-6.6%	16.0%	-1.9%
COc1ccc(C(CC(=O)N2CCCCC2)c2c(OC)cc(OC)c3c(-c4ccccc4)cc(=O)oc23)cc1 (stereo not drawn)	.	.	.	.	-45.2%	.
CCc1ccc(-c2cc(N)n(-c3ccccc3)n2)cc1	3.4%	.	.	6.6%	-5.0%	.
Cc1ccc(C(=O)NC=C(Cl)Cl)cc1	22.7%[38.3 µM]	15.7	1.6%	-4.0%	5.2%[46.1 µM]	28.2µM*
O=C(N/N=C/c1ccccc1)c1ccc(N2CCOCC2)c([N+](=O)[O-])c1	2.9%	.	-0.4%	?	-0.2%	-26.3%
Cc1ccc([N+](=O)[O-])cc1S(=O)(=O)N(C)C	9.8%	-0.7	-6.5%	31.6µM*!	-11.3%[46.1 µM]	5.2%
CCOc1ccc(NC(=O)N2CCC(NC(=O)C(Cc3ccc(OC)c(OC)c3)NC(C)=O)CC2)cc1 (stereo not drawn)	-23.4%[38.3 µM]	1.4	-8.6%	0.0562µM*	5.8%[46.1 µM]	3.3%
O=C1/C(=C/c2ccco2)SC(=S)N1c1cccnc1	.	.	.	.	16.3%	.
COc1ccc(CN(C2CCCC2)S(=O)(=O)c2ccc(-n3cnnn3)c(OC)c2)cc1OC	18.0%	11.9	1.4%	?	?	-23.5%
CCc1ccc(NC(=O)CSc2nc3cc(C(=O)OC)ccc3c(=O)n2CC2CCCO2)cc1 (stereo not drawn)	14.1µM*	0.3	-4.7%	?	-4.1%[46.1 µM]	-21.8%
CC1=C(C(=O)Nc2ccccc2)C(c2ccncc2)C(C#N)=C(SCC(=O)Nc2ccccc2)N1 (stereo not drawn)	32.0%[38.3 µM]	3.1	-10.3%	?	-10.6%[46.1 µM]	-8.2%
Cn1c(=S)c2[nH]c(SCc3cccnc3)nc2n(C)c1=O	-3.2%	.	-1.3%[11.4 µM]	?	.	3.98µM*
Cc1ccc(S(=O)(=O)NNC(=O)c2sc3nc(C)cc(C)c3c2-n2cccc2)cc1	25.3%[38.3 µM]	-1.4[1.84 µM]	-16.2%	0.141µM*	-20.7%[46.1 µM]	-4.9%
Cc1ccn2c(C(=O)NN=C3CCN(C)CC3)c(C)nc2c1	12.9%	.	.	2.24µM*	25.5%	.
COC(=O)Cn1c(=N)n(CCN2CCCCC2)c2ccccc21	-18.7%[38.3 µM]	-7.6	-1.9%	5.2%	-3.2%[46.1 µM]	1.7%
O=C(NCc1ccccc1)C1COc2ccccc2O1 (stereo not drawn)	4.6%	-3.0	-7.4%	-0.8%	-1.5%[46.1 µM]	11.2µM*
O=C1CCN(N=Nc2cccc(Cl)c2)N1	30.1%[38.3 µM]	1.6	-19.3%	20µM*	2.8%[46.1 µM]	?
COC(=O)C1=C(C)Nc2nnnn2C1c1ccc(Cl)cc1Cl (stereo not drawn)	20.2%[38.3 µM]	1.4	-21.4%	8.91µM*	0.3%[46.1 µM]	-6.9%
COc1cc(S(=O)(=O)N2CCOCC2)ccc1F	-1.0%[38.3 µM]	5.4	-1.5%	18.6%	6.7%[46.1 µM]	-7.1%
CCC(CO)NCC#Cc1ccccc1 (stereo not drawn)	-1.9%	.	.	6.3%	23.0%	.
CCS(=O)(=O)c1c(S(=O)(=O)CC)c2ccccn2c1C(N)=O	10.6%	.	.	2.6%	17.2%	.
Cc1ccc(/C=C(\C#N)c2nc3ccccc3[nH]2)s1	2.7%[38.3 µM]	16.8	-14.5%	10.7%	?	-7.6%
O=C1CC(c2ccccc2F)C2=C(COC2=O)N1 (stereo not drawn)	-8.1%	.	.	17.8µM*	10.0%	.
